Drawing on PubChem BioAssay (NCATS), this text covers Potency and activity, negative = cell killing for 17 molecules.

The test system of one experiment is Es-2. The experiment in a line: Primary qHTS to identify gynecologic anti-cancer compounds using libraries of approved drugs and bioactive compounds (AID 1345084). Note: nearly all actives have a fitted effect of over 55% in size. To be noted: Gynecologic cancer cell panel viability, ATPlite luminescence, 48 h; series mostly up to 57.5 µM. An outline of the steps:
(§1)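 In this quantitative HTS, cell killing is estimated from loss of ATP-dependent luciferase light. Cells see five compound concentrations over a 48 h exposure.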
(In general: In qHTS, concentration-response curves come from the screen itself.)

In another experiment the test system is HeLa. Described as above. To be noted: Gynecologic cancer cell panel viability, ATPlite luminescence, 48 h; series mostly up to 57.5 µM. An outline of the steps:
as §1
On the technique in general: Cellular ATP, detected with luciferase, serves as a proxy for viable cell number.

The next experiment has as its system Hek293T. The experiment is described as above. To be noted: Gynecologic cancer cell panel viability, ATPlite luminescence, 48 h, control line for the selectivity index; series mostly up to 57.5 µM. The essentials: as §1
For a further experiment, the system named is JEG-3. The experiment is described as above. The following applies: Gynecologic cancer cell panel viability, ATPlite luminescence, 48 h; series mostly up to 57.5 µM. An outline of the steps: as §1
The subject of a further experiment is OV90. The description is as above. To be noted: Gynecologic cancer cell panel viability, ATPlite luminescence, 48 h; series mostly up to 57.5 µM. An outline of the steps: as §1
Another experiment concerns PA-1. The experiment is described as above. To be noted: Gynecologic cancer cell panel viability, ATPlite luminescence, 48 h; series mostly up to 57.5 µM. An outline of the steps:
as §1

The next experiment concerns SKOV3. The experiment is described as above. To be noted: Gynecologic cancer cell panel viability, ATPlite luminescence, 48 h; series mostly up to 57.5 µM. The essentials: as §1
The test system of a further experiment is Tov-21-G. The description is as above. To be noted: Gynecologic cancer cell panel viability, ATPlite luminescence, 48 h; series mostly up to 57.5 µM. The essentials: as §1
Another experiment relates to Tov112D. The experiment is described as above. The following applies: Gynecologic cancer cell panel viability, ATPlite luminescence, 48 h; series mostly up to 57.5 µM. The essentials:
as §1

Experiment [1] in a line: Drug repurposing screens with cells derived from glioblastoma tumor samples (AID 1345199). Note: nearly all actives have a fitted effect of over 40% in size. Note: potency is the fitted concentration of half-maximal effect. To be noted: GBM patient neurospheres viability, ATP luminescence, 48 h. An outline of the steps:
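Four patient lines of CD133+ GBM neurospheres were screened at several concentrations; hits were retested in those lines plus three slower-growing GBM lines, using 48-hour treatment and ATP-based viability.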

Setting [2] is: at 45.9 µM (top of the series), tumour line B.
The mark [3] stands for this setting: at 45.9 µM (top of the series), tumour line D.
Setting [4] is: at 46.1 µM (top of the series), tumour line C.
[5] abbreviates: at 20 µM (top of the series), tumour line C.
The mark [6] stands for this setting: at 21.2 µM (top of the series), tumour line B.
Where [7] appears, read: at 46 µM (top of the series), tumour line A.

Where “and” joins values, the source holds several entries; their conditions need not be identical. Equal values may be shown once. Records with an inconclusive call do not appear. Unmarked numbers belong to inactive results. Calls of active or inactive are those of the source. Calls come from the whole dose curve; as a rule, active = well fitted curve in the direction sought with a large enough effect; inconclusive = small, poorly fitted or top-dose-only effect, or another doubt; inactive = no such curve, though single readings can be large; an effect the other way counts as inactive or inconclusive.
% is set by controls: 0 for no effect and ±100 for the full control effect.

For `O=C(NCCN1CCOCC1)c1ccc(Cl)cc1`, the Potency result in the experiment with Es-2, with HeLa, with Hek293T, with JEG-3, in the experiment on OV90 and in the experiment with PA-1 was “inactive” in each case. Further, the Potency result in the experiment on SKOV3, with Tov-21-G and in the experiment with Tov112D was “inactive” each time. Moreover, the activity, negative = cell killing in experiment [1] (setting [2]) was -9.41% and -9.63%; in [1] (setting [3]), -2.14% and -10.5%; in [1] (setting [4]) it was -17.8% and -11.9%.
For `Clc1ccc(Cn2c(CN3CCCC3)nc3ccccc32)cc1`, the Potency entry in the experiment on Es-2, in the experiment on HeLa, in the experiment on Hek293T, in the experiment on JEG-3, in the experiment with OV90 and in the experiment on PA-1 was “inactive” throughout. Besides, the Potency entry with SKOV3, in the experiment on Tov-21-G and with Tov112D was “inactive” throughout. For the same molecule, the values for the activity, negative = cell killing in experiment [1] (setting [5]) and in [1] (setting [6]) were -7.94% and -28.4%, respectively. Also, the Potency in experiment [1] (tumour line A) is 2.51 µM (active).
With `Cc1c(NC(=O)c2ccc(C(C)(C)C)cc2)cccc1-c1cn(C)c(=O)c(Nc2ccc(C(=O)N3CCOCC3)cc2)n1`, the Potency result with Es-2, in the experiment with HeLa, with Hek293T, in the experiment with JEG-3, in the experiment on OV90 and in the experiment with PA-1 was “inactive” each time. Further, the Potency entry in the experiment with SKOV3, in the experiment on Tov-21-G and in the experiment with Tov112D was “inactive” each time.
As to `COc1ccc2cccc(CCNC(C)=O)c2c1`, the Potency result with Es-2, in the experiment with HeLa, in the experiment on Hek293T, in the experiment with JEG-3, in the experiment on OV90 and in the experiment on PA-1 was “inactive” in each case. The Potency result with SKOV3, in the experiment on Tov-21-G and in the experiment with Tov112D was “inactive” each time.
With `NCCS`, the Potency entry with Es-2, in the experiment on HeLa, with Hek293T, in the experiment with JEG-3, in the experiment with OV90 and in the experiment on PA-1 was “inactive” in each case. For the same molecule, the Potency entry with SKOV3, in the experiment with Tov-21-G and with Tov112D was “inactive” throughout. The activity, negative = cell killing is -3.94% and -12.1% in [1] (setting [2]); -6.82% and -13.2% in [1] (setting [3]); -8.15% and -11.3% in experiment [1] (setting [7]); -12.7% and -9.68% in [1] (setting [4]).
As for `COc1ccc(Cc2ccc(NC(N)=O)cc2)cc1-c1cccc(Cl)c1`, the Potency entry with Es-2, with HeLa, in the experiment on Hek293T, in the experiment on JEG-3, in the experiment with OV90 and with PA-1 was “inactive” each time. Further, the Potency result in the experiment with SKOV3, in the experiment on Tov-21-G and in the experiment with Tov112D was “inactive” each time.
In the case of `CCn1c(C(=O)N(C2CC2)C2CC2)cc2c3c(ncn3C)c(Nc3cc(C)n(C)n3)nc21`, the Potency result in the experiment on Es-2, in the experiment on HeLa, in the experiment with Hek293T, with JEG-3, in the experiment with OV90 and in the experiment with PA-1 was “inactive” throughout. Also, the Potency entry with SKOV3, with Tov-21-G and in the experiment on Tov112D was “inactive” each time.
In the case of `CC(C)C(=O)Oc1ccc(CO)cc1[C@H](CCN(C(C)C)C(C)C)c1ccccc1`, the Potency entry in the experiment on Es-2, in the experiment on HeLa, in the experiment with Hek293T, in the experiment with JEG-3, with OV90 and with PA-1 was “inactive” each time. The Potency result in the experiment with SKOV3, with Tov-21-G and in the experiment with Tov112D was “inactive” each time.
Turning to `Cc1ccccc1C(C(=O)NC1CCCCC1)N(C(=O)Cn1ccnc1C)c1cccc(F)c1` (stereo not given), the Potency result with Es-2, in the experiment on HeLa, in the experiment on Hek293T, in the experiment on JEG-3, with OV90 and in the experiment on PA-1 was “inactive” each time. Also, the Potency result in the experiment with SKOV3, with Tov-21-G and in the experiment on Tov112D was “inactive” in each case.
With `CC(=O)Oc1cc2c(s1)CCN(C(C(=O)C1CC1)c1ccccc1F)C2` (stereo not given), the Potency entry in the experiment on Es-2, with HeLa, in the experiment with Hek293T, in the experiment with JEG-3, with OV90 and in the experiment with PA-1 was “inactive” each time. Also, the Potency entry in the experiment on SKOV3, with Tov-21-G and in the experiment on Tov112D was “inactive” each time. For the same molecule, the values for the activity, negative = cell killing in experiment [1] (setting [2]), in experiment [1] (setting [3]) and in experiment [1] (setting [7]) were 4.77%, -7.3% and -27.4%, respectively.
In the case of `NC(=O)c1cccc(-c2cc(Nc3ccc(OC(F)(F)F)cc3)ncn2)c1`, the Potency entry with Es-2, in the experiment on HeLa, in the experiment on Hek293T, with JEG-3, with OV90 and with PA-1 was “inactive” in each case. The Potency result with SKOV3, in the experiment with Tov-21-G and with Tov112D was “inactive” throughout.
Regarding `COc1ccc(C2CC(c3ccccc3)=NN2c2ccc(S(N)(=O)=O)cc2)cc1` (stereo not given), the Potency result in the experiment on Es-2, in the experiment with HeLa, with Hek293T, in the experiment with JEG-3, in the experiment on OV90 and in the experiment with PA-1 was “inactive” in each case. Further, the Potency result in the experiment with SKOV3, in the experiment with Tov-21-G and in the experiment with Tov112D was “inactive” each time.
As for `CO[C@H]1C=CO[C@@]2(C)Oc3c(C)c(O)c4c(O)c(c5c(c4c3C2=O)NC2(CCN(CC(C)C)CC2)N=5)=NC(=O)C(C)=CC=C[C@H](C)[C@H](O)[C@@H](C)[C@@H](O)[C@@H](C)[C@H](OC(C)=O)[C@H]1C`, the Potency entry in the experiment with Es-2, with HeLa, with Hek293T, in the experiment on JEG-3, in the experiment with OV90 and with PA-1 was “inactive” throughout. Also, the Potency result in the experiment on SKOV3, in the experiment with Tov-21-G and in the experiment with Tov112D was “inactive” throughout.
As for `Cn1c(N2CCCCS2(=O)=O)nc(C(=O)NCc2ccc(F)cc2)c(O)c1=O`, the Potency entry with Es-2, with HeLa, in the experiment with Hek293T, in the experiment on JEG-3, with OV90 and with PA-1 was “inactive” throughout. For the same molecule, the Potency entry with SKOV3, in the experiment on Tov-21-G and in the experiment on Tov112D was “inactive” each time.
Regarding `CC(=O)CCCCn1c(=O)c2c(ncn2C)n(C)c1=O`, the Potency entry in the experiment with Es-2, in the experiment on HeLa, in the experiment with Hek293T, in the experiment with JEG-3, in the experiment with OV90 and with PA-1 was “inactive” each time. In addition, the Potency entry with SKOV3, with Tov-21-G and in the experiment with Tov112D was “inactive” throughout. Also, the activity, negative = cell killing is -6.47% in [1] (setting [5]); 0.116% in experiment [1] (setting [6]); 1.87% in experiment [1] (at 21.2 µM (top of the series), tumour line D); -23.5% in experiment [1] (at 21.3 µM (top of the series), tumour line A).
On to `CC(C)(C)OC(=O)N[C@H]1CCCCCC=C[C@@H]2C[C@@]2(C(=O)NS(=O)(=O)C2CC2)NC(=O)[C@@H]2C[C@@H](OC(=O)N3Cc4cccc(F)c4C3)CN2C1=O`, for which the Potency entry with Es-2, in the experiment with HeLa, in the experiment on Hek293T, with JEG-3, in the experiment with OV90 and in the experiment with PA-1 was “inactive” each time. The Potency entry in the experiment with SKOV3, in the experiment on Tov-21-G and in the experiment on Tov112D was “inactive” throughout.
With `C[N+](C)(C)CC(=O)O`, the Potency entry in the experiment with Es-2, with HeLa, in the experiment on Hek293T, in the experiment with JEG-3, in the experiment with OV90 and in the experiment with PA-1 was “inactive” each time. The Potency result with SKOV3, in the experiment with Tov-21-G and with Tov112D was “inactive” throughout.
